Measurements taken from PubChem BioAssay AID1159580 (chemical genetic matrix, 2015).
In all, about 5,500 compounds went through this assay and about 2,000 (36%) were called active. About 18% were inconclusive and are not listed. No stated cut-off is given here; in the data, active means normalized growth mostly below about 0.91 (no sharp cut-off); inconclusive means no clear call, values can overlap the other calls; inactive means mostly above about 0.92. This is one part of the list.

Experiment: chemical genetic growth profiling, strain panel (AID 1159580);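 further: tested at 20 µM; growth read once vehicle control cultures reached saturation at 30 °C; 1 = growth at the plate median or of vehicle wells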
Settings: S. cerevisiae deletion strains, growth OD

Measured: normalized growth

CNC(=O)N(C)c1nnc(C(C)(C)C)s1
inactive: locus YAL013W, strain DEP1, stronger effect = lower value 1.01 | locus YAL021C, strain ccr4, stronger effect = lower value 0.935 | locus YAL026C, strain drs2, stronger effect = lower value 0.993 | locus YAL030W, strain snc1, stronger effect = lower value 1 | locus YBL061C, strain skt5, stronger effect = lower value 0.997 | locus YBR009C, strain hhf1, stronger effect = lower value 1.01 | locus YBR021W, strain FUR4, stronger effect = lower value 1.04 | locus YBR023C, strain chs3, stronger effect = lower value 0.994 | locus YBR171W, strain sec66, stronger effect = lower value 0.983 | locus YBR229C, strain ROT2, stronger effect = lower value 1.01 | locus YBR231C, strain swc5, stronger effect = lower value 1.02 | locus YBR279W, strain paf1, stronger effect = lower value 0.996 | locus YCL011C, strain gbp2, stronger effect = lower value 0.985 | locus YCL016C, strain dcc1, stronger effect = lower value 0.979 | locus YCL029C, strain bik1, stronger effect = lower value 1.01 | locus YCL069W, strain vba3, stronger effect = lower value 0.988 | locus YCR088W, strain abp1, stronger effect = lower value 0.988 | locus YDL005C, strain med2, stronger effect = lower value 0.982 | locus YDL035C, strain GPR1, stronger effect = lower value 1.02 | locus YDL040C, strain nat1, stronger effect = lower value 0.99 | locus YDL074C, strain BRE1, stronger effect = lower value 1.03 | locus YDL101C, strain DUN1, stronger effect = lower value 1.02 | locus YDL134C, strain PPH21, stronger effect = lower value 1.01 | locus YDL185W, strain tfp1, stronger effect = lower value 0.959 | locus YDL192W, strain arf1, stronger effect = lower value 1.01 | locus YDR001C, strain nth1, stronger effect = lower value 0.977 | locus YDR069C, strain doa4, stronger effect = lower value 0.988 | locus YDR101C, strain arx1, stronger effect = lower value 1.01 | locus YDR137W, strain rgp1, stronger effect = lower value 0.999 | locus YDR150W, strain NUM1, stronger effect = lower value 1.01 | locus YDR159W, strain sac3, stronger effect = lower value 1.03 | locus YDR162C, strain NBP2, stronger effect = lower value 1.01 | locus YDR195W, strain ref2 0.946 | locus YDR297W, strain sur2, stronger effect = lower value 1.02 | locus YDR318W, strain mcm21, stronger effect = lower value 1.02 | locus YDR334W, strain swr1, stronger effect = lower value 0.982 | locus YDR335W, strain msn5, stronger effect = lower value 0.995 | locus YDR388W, stronger effect = lower value 1.02 | locus YDR392W, strain spt3, stronger effect = lower value 1.02 | locus YDR502C, strain sam2, stronger effect = lower value 1.02 | locus YEL003W, strain gim4, stronger effect = lower value 0.989 | locus YEL037C, strain rad23, stronger effect = lower value 0.981 | locus YEL061C, strain CIN8 (second series), stronger effect = lower value 0.98 | locus YEL061C, strain CIN8, stronger effect = lower value 1.01 | locus YER015W, strain faa2, stronger effect = lower value 0.99 | locus YER016W, strain bim1, stronger effect = lower value 0.987 | locus YER110C, stronger effect = lower value 1.01 | locus YER111C, strain swi4, stronger effect = lower value 1 | locus YER155C, strain BEM2 (second series), stronger effect = lower value 1.02 | locus YER155C, strain BEM2, stronger effect = lower value 1.01 | locus YER167W, strain BCK2, stronger effect = lower value 1.02 | locus YFR010W, strain ubp6, stronger effect = lower value 0.969 | locus YGL078C, strain dbp3, stronger effect = lower value 1.01 | locus YGL086W, strain mad1, stronger effect = lower value 1.01 | locus YGL167C, strain pmr1, stronger effect = lower value 0.976 | locus YGL173C, strain kem1, stronger effect = lower value 1 | locus YGL227W, strain vid30, stronger effect = lower value 1 | locus YGL240W, strain doc1, stronger effect = lower value 1.03 | locus YGL248W, strain PDE1, stronger effect = lower value 1.01 | locus YGL253W, strain hxk2, stronger effect = lower value 0.991 | locus YGR078C, strain PAC10, stronger effect = lower value 1.02 | locus YGR135W, strain pre9, stronger effect = lower value 1.02 | locus YGR229C, strain SMI1, stronger effect = lower value 1.04 | locus YGR252W, strain gcn5, stronger effect = lower value 1.05 | locus YHR013C, strain ard1, stronger effect = lower value 0.972 | locus YHR027C, strain rpn1, stronger effect = lower value 0.993 | locus YHR030C, strain SLT2, stronger effect = lower value 1.01 | locus YHR079C, strain IRE1 (second series), stronger effect = lower value 1.03 | locus YHR094C, strain hxt1, stronger effect = lower value 1.01 | locus YHR129C, strain ARP1, stronger effect = lower value 0.998 | locus YHR142W, strain chs7, stronger effect = lower value 0.979 | locus YHR200W, strain rpn10, stronger effect = lower value 1.02 | locus YIL066C, strain RNR3, stronger effect = lower value 1.02 | locus YIL073C, strain SPO22, stronger effect = lower value 1.07 | locus YIL125W, strain kgd1, stronger effect = lower value 1.02 | locus YIR030C, strain dcg1, stronger effect = lower value 1.02 | locus YJL092W, strain hpr5, stronger effect = lower value 0.976 | locus YJL095W, strain BCK1 (second series), stronger effect = lower value 0.993 | locus YJL095W, strain BCK1, stronger effect = lower value 1.01 | locus YJL115W, strain asf1, stronger effect = lower value 0.973 | locus YJL129C, strain trk1, stronger effect = lower value 0.999 | locus YJL134W, strain LCB3, stronger effect = lower value 1.02 | locus YJL154C, strain vps35, stronger effect = lower value 0.976 | locus YJL164C, strain tpk1, stronger effect = lower value 0.998 | locus YJL166W, strain qcr8, stronger effect = lower value 1.02 | locus YJL168C, strain set2, stronger effect = lower value 1.02 | locus YJL187C, strain SWE1 (second series), stronger effect = lower value 1.01 | locus YJR043C, strain POL32, stronger effect = lower value 1.03
